# Results from PubChem BioAssay AID1851 (National Center for Advancing Translational Sciences (NCATS), 2009).
# The campaign covered roughly 16,000 compounds. About 2,600 (16%) were called active. Another 20% or so got no clear call; they are omitted. Not all results are given here. Values without a mark were called inactive. Calls follow the shape of the dose curve; as a rule, active = well fitted curve in the direction sought with a large enough effect; inconclusive = small, poorly fitted or top-dose-only effect, or effect the other way; inactive = no such curve, though single readings can be large or run the other way.
# Target: Cytochrome P450 2D6 (Homo sapiens) (UniProt P10635)
# Sequence (P10635 whole entry, looked up): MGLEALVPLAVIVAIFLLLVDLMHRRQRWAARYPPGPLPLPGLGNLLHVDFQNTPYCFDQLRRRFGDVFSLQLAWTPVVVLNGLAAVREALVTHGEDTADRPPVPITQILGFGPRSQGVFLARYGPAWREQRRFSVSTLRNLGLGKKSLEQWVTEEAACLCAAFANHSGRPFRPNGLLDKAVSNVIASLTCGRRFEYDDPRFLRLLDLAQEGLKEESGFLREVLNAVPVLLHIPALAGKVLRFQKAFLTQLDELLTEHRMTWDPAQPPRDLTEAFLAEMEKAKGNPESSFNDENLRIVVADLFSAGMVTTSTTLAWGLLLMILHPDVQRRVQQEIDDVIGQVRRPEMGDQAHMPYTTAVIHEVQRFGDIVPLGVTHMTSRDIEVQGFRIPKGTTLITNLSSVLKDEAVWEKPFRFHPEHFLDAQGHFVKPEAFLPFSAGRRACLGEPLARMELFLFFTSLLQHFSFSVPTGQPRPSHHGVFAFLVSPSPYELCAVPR
# Assay: Cytochrome panel assay with activity outcomes
# Details: recombinant CYP, pro-luciferin dealkylation, luminescence, p450-cyp2d6; series mostly up to 57.1 µM; activity, negative = inhibition: at the top concentration
# % is scaled to controls: 0 for no effect and ±100 for the full control effect.
SMILES,"activity, negative = inhibition",AC50
O=C(c1cnccn1)N1CCC2(CC1)CN(c1ccccn1)C2,-17.3%,–
C=CC1=C[C@@H](O)C2OC2C12OCCCO2 (stereo not given in full),-1.06% [at 11.4 µM],–
O=C1/C(=C/c2cccnc2)SC(=S)N1Cc1ccco1,-20.9% [at 11.4 µM],–
CNC(=O)c1c(I)c(C(=O)NCC(=O)Nc2c(I)c(C(=O)O)c(I)c(C(=O)NCCO)c2I)c(I)c(N(C)C(C)=O)c1I,-4.4% [at 25.6 µM],–
C[C@H](N)CCCC(C)(C)O,2.07% [at 25.6 µM],–
COc1ncc2nc(-c3cn(C)c4ccccc34)c(=O)n(-c3ccccc3)c2n1,3.2%,–
CN(CC(=O)N1CCN(c2ccccc2)CC1)S(=O)(=O)c1cnc[nH]1,–,14.1 µM (active)
COc1ccc(-c2nc3cnc(Nc4ccccc4)nc3n(CCC#N)c2=O)cc1,6.64%,–
O=C(O)c1ccccc1-c1ccccc1C(=O)Nc1ccc2c(c1)[nH]c(=O)c1ccccc12,-5.23% [at 11.4 µM],–
NC1=NC(=O)/C(=C/c2cccs2)S1,20.3%,–
O=c1c(-c2ccc(F)cc2)nc2cncnc2n1C1CC1,3.81%,–
COC(=O)[C@H](Cc1ccccc1)NC(=O)[C@@H](C)CO,3.71% [at 11.4 µM],–
CCOc1cc(NC(=S)Nc2cccc(C)c2)c(OCC)cc1NC(=O)CC(C)C,-15.7%,–
Cc1ccccc1CNc1ncnc2c1ncn2[C@@H]1O[C@@H](CO)[C@H](O)[C@@H]1O,-5.35%,–
COc1ccc(-c2cc([C@H](O)[C@@H]3CCCCN3)c3ccccc3n2)cc1,–,3.16 µM (active)
N#C/C(=C(\O)C(=O)O)c1ccc(-c2cccc3ccccc23)cc1,14.5% [at 11.4 µM],–
O=C(O)CN(CCOCCOCCN(CC(=O)O)CC(=O)O)CC(=O)O,-4.91%,–
CS[C@]12C(=O)C[C@]3(C)[C@@H](CC[C@@]3(O)C(=O)CO)[C@@H]1CCC1=CC(=O)CC[C@]12C,0.401% [at 11.4 µM],–
CCn1c(SCC(=O)Nc2ccccc2C(=O)OC)nnc1-c1ccc(N)cc1,-6.9%,–
N#C/C(=C/c1ccc(N2CCCC2)c([N+](=O)[O-])c1)c1nc2ccccc2[nH]1,–,0.2 µM (active)
Cc1ccc(-c2ccc(=O)n(CC(=O)NCCN3CCCCC3C)n2)cc1 (stereo not given),–,2 µM (active)
CC(C)OC(=O)CSc1nc(-c2ccc(F)cc2)nc2ccc(F)cc12,28%,–
CC1CCCC(C)N1C(=O)c1cc(-c2ccc(Cl)c(Cl)c2)on1 (stereo not given),-10.3%,–
O=C(c1cc(-c2cccs2)on1)N1CCN(c2ccc(F)cc2)CC1,-4.98%,–
CS(=O)(=O)Nc1cccc(-c2ccc3ncnc(NCc4cccs4)c3c2)c1,–,20 µM (active)

SMILES,"activity, negative = inhibition",AC50
COc1cccc2c1OC1(C)CC2/C(=C(\C)O)C(=O)N1 (stereo not given),7.2%,–
COc1ccc(-c2nc3cnc(OC)nc3n(CCc3ccccc3)c2=O)cc1,2.49%,–
CCOC(=O)C1=NNC2(c3ccc(Cl)cc3)C(=O)N(c3cc(C)cc(C)c3)C(=O)C12 (stereo not given),-3.78%,–
NS(=O)(=O)c1cc2c(cc1Cl)N[C@@H](C(Cl)Cl)NS2(=O)=O,9.05% [at 25.6 µM],–
CN(C)CCCO[C@H]1[C@@H]2OC(C)(C)O[C@@H]2O[C@@H]1[C@H](O)CO,1.79% [at 25.6 µM],–
N[C@@H](C(=O)O)c1ccc(O)c(C(=O)O)c1,-5.56%,–
COCCNc1ncnc2ccc(-c3ccoc3)cc12,0.232%,–
CN1C[C@H](c2ccccc2)C(O)([C@]2(c3ccccc3)CN(C)C[C@@H](c3ccccc3)C2=O)[C@H](c2ccccc2)C1 (stereo not given in full),-18.6% [at 11.4 µM],–
COC(=O)c1sccc1NC(=O)c1cc(-c2cc(C)ccc2C)nc2ccccc12,19.6%,–
Cn1c2c(c(=O)n(C)c1=O)CN(CCN1CCNCC1)CN2,7.25%,–
COc1ccccc1NC(=O)c1ccc(-n2cccn2)nc1,–,7.94 µM (active)
CCCCCCCCCCCCCCSCC(=O)O,13.5%,–
Cc1ccc(C(=O)Nc2cccc(-c3cnc4ccccc4n3)c2)cc1,17.8%,–
C/C(=N\NC(=O)c1ccc(Cl)cc1)c1cccc(NC(=O)C(C)C)c1,-3.26%,–
CCCN(C/C=C\I)[C@@H]1CCc2cccc(O)c2C1,5.27%,–
O=C(O)[C@H]1CCCN(CCC=C(c2ccccc2)c2ccccc2)C1,-4.61%,–
O=C(Nc1cnn(Cc2ccc(Cl)cc2Cl)c1)c1cc(-c2cccs2)on1,-9.02%,–
CN(C)N1C(N)=C(C#N)C(c2cccnc2)C2=C1CC(C)(C)CC2=O (stereo not given),-16.9%,–
CC(=O)N/N=C/c1cc([N+](=O)[O-])ccc1OCCOc1ccccc1,–,0.0562 µM (active)
CC1=C/C(=N/O)C([C@H]2C=C(C)CC(C)(C)[C@@H]2O)C(C)(C)C1 (stereo not given in full),-8.52% [at 11.4 µM],–
Cc1ccc(S(=O)(=O)N(CC(=O)N2CCN(c3ccc(F)cc3)CC2)C2CCCCC2)cc1,-7.36%,–
C/C(CCN1CCCc2nc(C)c(C)cc21)=N\O[C@@H](C)CN1CCCCc2nc(C)c(C)cc21,-11.7% [at 11.4 µM],–
COCCn1c(=O)c(-c2cc(F)cc(F)c2)nc2cnc(N3CCOCC3)nc21,9.89%,–
Cn1c(=O)c(-c2ccc(Cl)cc2)nc2cncnc21,2.69%,–
Cc1ccc(NC(=O)CN2C(=O)S/C(=C\c3cccn3C)C2=O)cc1,22%,–

SMILES,"activity, negative = inhibition",AC50
CN(C)Cc1ccc(O)c(CN(C)C)n1,2.9% [at 11.4 µM],–
O=S(=O)(c1ccccc1)c1cnn2c(C(F)(F)F)cc(-c3ccc(F)cc3)nc12,-27.4%,–
O=C(CC1(O)CCCCC1)OC1CCCC1,-5.94% [at 11.4 µM],–
CC(=C\C(=O)O)/C(=C/c1ccccc1)C(=O)O,-7.05%,–
Cc1ccc[n+](CC(=O)c2cc3ccccc3oc2=O)c1,-26%,–
O=C(Nc1ccccn1)c1ccco1,-1.58%,–
COc1ccc(N2CCN(CCNC(=O)c3c(C)cc(=O)oc3C)CC2)cc1,2.34%,–
Cc1cc(N)ccc1NC(=O)c1ccccc1,14%,–
CCN(CC)C(=O)C1=C(C)NC(=S)NC1c1cn(-c2ccccc2)nc1-c1ccc(Cl)cc1 (stereo not given),-7.39%,–
COc1cccc(Nc2ncc3nc(-c4ccc(Cl)cc4)c(=O)n(CCC#N)c3n2)c1,9.73%,–
CCCCNC(=O)C1CCN(Cc2ccccn2)CC1,–,8.91 µM (active)
CCOC(=O)c1sc(=N)n(-c2ccc(OC)cc2)c1C,-6.61%,–
CC1(C)CC(=O)C2=C(C1)N(Cc1ccccc1)C(=O)C2(O)C(F)(F)F (stereo not given),0.612%,–
COc1ccc(-n2c3c(c(=O)[nH]c2=O)C(C(F)(F)F)(C(F)(F)F)N=C(CC(C)C)N3)cc1,12.1%,–
O=S(=O)(c1ccccc1)N1CCC[C@@]2(CCN(c3cccc(-c4ccccc4)c3)C2)C1,-1.58%,–
O=C(c1cc(C(F)(F)F)cc(C(F)(F)F)c1)N1CCC2(CC1)CN(c1ccncc1)C2,-15.3%,–
CSCC[C@@H]1NC(=O)C/C=C\[C@@H](C)COC(=O)[C@H](C)COC1=O,10.5% [at 11.4 µM],–
CCCCc1cc(=O)oc2cc(OCC(=O)N(CC)CC)ccc12,–,12.6 µM (active)
Cc1ccc2c(c1)nnn2C1CCN(CC(=O)N2c3ccccc3CC2C)CC1 (stereo not given),–,25.1 µM (active)
O=c1cc(O)cc(/C=C\c2ccc(O)c(O)c2)o1,-4.59%,–
COc1ccccc1NC(=O)CCc1c(C)[nH]c(=O)c(C#N)c1C,-20.1%,–
O=C(c1cnccn1)N1CCC2(CCCN(Cc3nccs3)C2)CC1,–,7.94 µM (active)
O=C(c1cnccn1)N1CCC[C@@]2(CCN(C(c3ccccc3)c3ccccc3)C2)C1,–,10 µM (active)
CN(C)C(=O)c1ccc(-c2ccc3ncnc(N(C)C)c3c2)cc1,-8.04%,–
COc1ccc2[nH]cc(CCNc3ncnc4ccc(-c5cccnc5)cc34)c2c1,–,7.94 µM (active)

SMILES,"activity, negative = inhibition",AC50
CCCN(CCc1ccccc1)[C@H]1CCc2c(O)cccc2C1,–,0.501 µM (active)
O=C(CCn1nc(-c2ccc(Cl)cc2)ccc1=O)NCc1ccccn1,-5.6%,–
OC(CN1CCCCC1)CN1CCCCC1,2.59%,–
O=C(CN1C(=O)NC2(CCCCCC2)C1=O)N1CCN(S(=O)(=O)c2ccc(Cl)cc2)CC1,-19.7%,–
COc1ccc(C(=O)Nc2nc3c(s2)Cc2cc(OC)ccc2-3)cc1,-14.7%,–
Nc1nonc1-n1nncc1-c1ccccc1,-15.6%,–
CCCC[C@@H]1C[C@H]1C(NC(=O)c1cccnc1)c1ccc(-c2ccccc2)cc1 (stereo not given in full),-5.63%,–
O=C(c1ccc2c(=O)n(Cc3ccco3)c(=S)[nH]c2c1)N1CCN(c2ccccc2)CC1,-19.2%,–
O=C(OCc1nc2ccccc2[nH]1)C12CC3CC(CC(C3)C1)C2,–,15.8 µM (active)
CCC(C)(C(=O)NC1CCCC1)N(C(=O)c1ccccn1)c1ccccc1 (stereo not given),0.576%,–
CCCNC(=O)OC[C@@H]1O[C@H](CCON=C(C)C)C=C[C@@H]1Oc1ccc(OC)cc1,-7.52% [at 11.4 µM],–
Cc1ccccc1S(=O)(=O)O[C@@H]1NS(=O)(=O)c2ccccc21,6.51% [at 11.4 µM],–
N/C(=N\c1nc2ccccc2o1)NC(=O)c1ccccc1F,-0.637%,–
CCN1CCN(C(c2ccccn2)c2c(NC(=O)c3ccccc3)sc(C)c2C)CC1 (stereo not given),–,14.1 µM (active)
CCc1nc(SCC(=O)NCCc2ccccc2)c2oc3ccccc3c2n1,-12.7%,–
CCCC(=O)Nc1nc2nc(-c3ccccc3)cc(-c3ccccc3)n2n1,9.65%,–
c1ccc(CN(CC2=NCCN2)c2ccccc2)cc1,–,2.51 µM (active)
COc1ccccc1-c1nc(NCc2ccccc2)c2ccccc2n1,–,1.58 µM (active)
Cc1ccccc1-c1cc(NCc2cccnc2)ncn1,-18.7%,–
CCN1CCc2nc(N)oc2CC1,-10.8%,–
Cc1ccc(S(=O)(=O)CC(O)CN2CCCC2=O)cc1 (stereo not given),-5.29%,–
CCCS(=O)(=O)N1CCCC(C(=O)N2CCN(C(=O)OCC)CC2)C1 (stereo not given),-12.2%,–
CC(=O)Nc1ccc2c(c1)OCCOCCOc1cc(NC(C)=O)ccc1OCCOCCOCCO2,-24.6%,–
Cc1c(Cl)cccc1NC(=O)CN1CCC(C(O)(c2ccccc2)c2ccccc2)CC1,–,0.224 µM (active)
O=C(O)c1cccnc1SCC(=O)N1CCCCCC1,4.75%,–
